The record followed here is PubChem BioAssay (NCI).

About 83,000 compounds went through this panel and 20% of them were active in at least one assay; those are over-represented in the sample as a whole.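 In brief: 96-well plates, 48 h treatment, single concentration, percent growth endpoint.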 Unmarked numbers belong to inactive results. Calls of active or inactive are those of the source. Rule for the calls: active = growth percent below 10; inactive = the rest.

Common to all, as to test: NCI-60 one-dose screen, 48 h (100 = growth as untreated, 0 = no growth, -100 = all killed)
One experiment concerns HCT-15 colon. The note with it: 10 µM.
Another experiment has as its system HT29 colon. As to conditions: 10 µM.
For a further experiment, the system named is SNB-75 CNS. The note with it: 10 µM.
The next experiment concerns SNB-19 CNS. The note with it: 10 µM.
The next experiment concerns PC-3 prostate. The note with it: 10 µM.
A further experiment has as its system SK-MEL-5 melanoma. The note with it: 10 µM.
The subject of another experiment is UACC-62 melanoma. As to conditions: 10 µM unless noted.
The test system of another experiment is LOX IMVI melanoma. The note with it: 10 µM.
A further experiment has as its system SK-MEL-28 melanoma. As to conditions: 10 µM.
The test system of the next experiment is U251 CNS. As to conditions: 10 µM.

In the case of `O=C(O)CCC(NC(=O)OCc1ccccc1)C(=O)O` (stereo unspecified), the growth is 110% with HCT-15 colon; 105% in the experiment with HT29 colon; 99.5% in the experiment on SNB-75 CNS; 98.1% in the experiment on SNB-19 CNS; 97% with PC-3 prostate; 101% in the experiment on SK-MEL-5 melanoma. Also, the growth was 90.5% in the experiment on UACC-62 melanoma, 98.9% in the experiment with LOX IMVI melanoma and 109% with SK-MEL-28 melanoma.
On to `COCCCNC(=O)c1nnn2c1nc(N)c1cc(Cl)ccc12`, for which the growth was 85.6% in the experiment on HCT-15 colon; 73.4% in the experiment on HT29 colon; 70.6% with SNB-75 CNS; 102% in the experiment on SNB-19 CNS; 80.6% with PC-3 prostate; 98.4% in the experiment with SK-MEL-5 melanoma. Moreover, the growth in the experiment with UACC-62 melanoma is 80%; in the experiment on LOX IMVI melanoma, 88.3%; with SK-MEL-28 melanoma, 87%.
Turning to `Cc1cc(=O)n(-c2ccc(F)cc2)[nH]1`, the growth is 89.6% in the experiment with HCT-15 colon; 105% in the experiment on HT29 colon; 88.5% in the experiment with SNB-75 CNS; 103% with SNB-19 CNS; 90% in the experiment with PC-3 prostate; 97.5% with SK-MEL-5 melanoma. Besides, the results for the growth in the experiment on UACC-62 melanoma and in the experiment with SK-MEL-28 melanoma were 101% and 119%, respectively.
Regarding `O=C(NCc1ccco1)Nc1c(Cl)cc(Cl)cc1Cl`, the growth in the experiment on HCT-15 colon was 100%; in the experiment on HT29 colon, 94.3%; with SNB-75 CNS, 89.1%; with SNB-19 CNS, 103%; in the experiment on PC-3 prostate it was 91.6%; with SK-MEL-5 melanoma it was 100%. For the same compound, the growth is 101% with UACC-62 melanoma, 99.3% with LOX IMVI melanoma and 103% in the experiment on SK-MEL-28 melanoma.
In the case of `Cc1c(O)cnc2nn(-c3ccccc3)c(=N)n12`, the growth in the experiment on HCT-15 colon is 100%; with HT29 colon, 96.3%; in the experiment on SNB-75 CNS, 76.4%; in the experiment with SNB-19 CNS, 98.5%; in the experiment with PC-3 prostate it was 119%; in the experiment on SK-MEL-5 melanoma it was 101%. Moreover, the growth with UACC-62 melanoma is 106%; with LOX IMVI melanoma it was 102%; in the experiment with SK-MEL-28 melanoma it was 112%.
Regarding `COC(=O)CCCCC1=CCC2C(=O)C=C(O)C2C1` (stereo unspecified), the growth with HCT-15 colon was 96.3%; in the experiment on HT29 colon, 104%; in the experiment on SNB-75 CNS it was 85.5%; in the experiment with SNB-19 CNS, 104%; in the experiment with PC-3 prostate, 92.5%; with SK-MEL-5 melanoma, 102%. Further, the growth in the experiment with UACC-62 melanoma is 103%; in the experiment with LOX IMVI melanoma it was 97.5%; in the experiment with SK-MEL-28 melanoma it was 100%.
Turning to `COc1cc(/C=C/C(=O)c2ccccc2)cc(OC)c1OC`, the growth in the experiment on HCT-15 colon was 31.4%; in the experiment on HT29 colon it was 19.1%; in the experiment on SNB-75 CNS, 71.2%; with SNB-19 CNS, 83.8%; with PC-3 prostate, 58%; in the experiment on SK-MEL-5 melanoma, 76.1%. In addition, the growth is 54.9% with UACC-62 melanoma, 2.98% (active) in the experiment with LOX IMVI melanoma and 82.3% with SK-MEL-28 melanoma.
As to `O=[N+]([O-])c1ccccc1S(=O)c1ccccc1[N+](=O)[O-]`, the growth in the experiment on HCT-15 colon is 98.2%; with HT29 colon, 107%; in the experiment on SNB-75 CNS, 83.1%; with SNB-19 CNS, 106%; in the experiment on PC-3 prostate, 81.1%; in the experiment with SK-MEL-5 melanoma, 95.7%. Further, the results for the growth in the experiment with UACC-62 melanoma, with LOX IMVI melanoma and in the experiment on SK-MEL-28 melanoma were 83.3%, 70% and 100%, respectively.
`COc1cccc(COC(=O)Nc2ccccc2)c1OC`: the growth is 85.4% in the experiment with HCT-15 colon; 105% in the experiment on HT29 colon; 84.1% with SNB-75 CNS; 101% with SNB-19 CNS; 83.9% in the experiment with PC-3 prostate; 94.4% in the experiment on UACC-62 melanoma. Further, the growth in the experiment on LOX IMVI melanoma is 103%; with SK-MEL-28 melanoma, 102%.
In the case of `C/C(=C\c1ccc([N+](=O)[O-])cc1)C(=O)O`, the growth is 103% in the experiment with HCT-15 colon; 107% in the experiment with HT29 colon; 88.5% in the experiment on SNB-75 CNS; 97.7% in the experiment on SNB-19 CNS; 84.2% with PC-3 prostate; 97.8% in the experiment on SK-MEL-5 melanoma. Further, the growth with UACC-62 melanoma is 99.6%; in the experiment on LOX IMVI melanoma, 98.6%; in the experiment on SK-MEL-28 melanoma, 111%.
With `O=C1OC(c2ccc(F)cc2)CC1CN1CCOCC1` (stereo unspecified), the growth was 110% in the experiment with HCT-15 colon; 90.3% in the experiment on HT29 colon; 89.1% with SNB-75 CNS; 98.1% with SNB-19 CNS; 88.9% in the experiment on PC-3 prostate; 110% in the experiment on UACC-62 melanoma. Besides, the growth was 89.2% with LOX IMVI melanoma and 109% with SK-MEL-28 melanoma.
Turning to `O=c1cc(-c2ccccc2)[nH]c(=S)[nH]1`, the growth in the experiment on HCT-15 colon is 107%; in the experiment with HT29 colon, 101%; in the experiment with SNB-75 CNS, 96.9%; in the experiment on SNB-19 CNS, 104%; in the experiment on PC-3 prostate it was 91%; in the experiment on SK-MEL-5 melanoma, 104%. Moreover, the growth in the experiment with UACC-62 melanoma is 106%; in the experiment on LOX IMVI melanoma it was 98.3%; with SK-MEL-28 melanoma, 103%.
For the compound `O=C(Nc1ccccc1)OCCc1ccccc1`, the growth in the experiment on HCT-15 colon is 96.9%; with HT29 colon, 95%; with SNB-75 CNS, 80.3%; in the experiment on SNB-19 CNS it was 101%; in the experiment on PC-3 prostate it was 91%; with SK-MEL-5 melanoma, 99.3%. Besides, the values for the growth in the experiment on UACC-62 melanoma, in the experiment on LOX IMVI melanoma and with SK-MEL-28 melanoma were 104%, 107% and 100%, respectively.
Turning to `CN(C)CCC(=O)c1ccc(O)cc1`, the growth in the experiment on HCT-15 colon is 104%; with HT29 colon, 105%; in the experiment with SNB-75 CNS it was 93.7%; in the experiment with U251 CNS, 100%; with PC-3 prostate it was 106%; in the experiment with SK-MEL-5 melanoma, 99.9%. Besides, the growth in the experiment on LOX IMVI melanoma is 97.2%; with SK-MEL-28 melanoma it was 110%.
`COc1ccccc1C1OC2=Nc3cc(C)c(C)cc3NC2C1=O` (stereo unspecified): the growth in the experiment with HCT-15 colon is 80.8%; in the experiment on HT29 colon, 93.1%; in the experiment on SNB-75 CNS it was -13.2% (active); in the experiment with U251 CNS, 53%; with PC-3 prostate it was 82.5%; in the experiment with SK-MEL-5 melanoma, 78.3%. In addition, the growth is 76.2% in the experiment on UACC-62 melanoma, 72.3% in the experiment on LOX IMVI melanoma and 106% with SK-MEL-28 melanoma.
